This is part of a sample that, as a whole, favours compounds with a hit. Of some 83,000 tested, about 20% had one in any assay.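 Testing used 96-well plates and a 48-hour single-concentration exposure. Example: -40 means 40% of the starting cells died.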 Unmarked numbers belong to inactive results. The source made the active and inactive calls. How the source made its calls: active means growth percent below 10; inactive means the rest.

For 13 molecules, growth results are on record in PubChem BioAssay (NCI).

Holding throughout (test): NCI-60 one-dose screen, 48 h (100 = growth as untreated, 0 = no growth, -100 = all killed)
Details in all cases: 10 µM unless noted

The test system of assay [1] is HCT-15 colon.
Assay [2] relates to HT29 colon.
Assay [3] concerns SNB-75 CNS.
In assay [4] the test system is SNB-19 CNS.
For assay [5], the system named is U251 CNS.
Assay [6] concerns PC-3 prostate.
In assay [7] the test system is UACC-62 melanoma.
Assay [8] deals with LOX IMVI melanoma.
In assay [9] the test system is SK-MEL-28 melanoma.

Regarding `O=C1/C(=C(/c2ccccc2)N2CCOCC2)Cc2ccccc21`, the growth in assay [1] is -25.9% (active); in assay [2], 8.82% (active); in [3], 50.3%; in assay [4], 78.1%; in [5], 9.15% (active); in assay [6] it was 12.2%. The growth in assay [7] is 48.6%; in assay [8], -58.3% (active); in assay [9], -28.9% (active).

In the case of `CSc1ccc(SC2c3ccc(C)cc3Oc3nc(N)c(C#N)c(N)c32)cc1` (configuration not stated), the growth in assay [1] is -74.3% (active); in [2], -65.1% (active); in assay [3], -36.4% (active); in [4], -96% (active); in assay [5], -90.8% (active); in assay [6], -76.2% (active). In addition, the growth in [7] was -75.1% (active); in assay [8], -92.6% (active); in assay [9] it was -86.7% (active).

`O=Nc1c(O)c(Cl)cc2ccccc12`: the growth is 87.9% in assay [1]; 83.1% in assay [2]; 62% in assay [3]; 88.9% in assay [4]; 65.6% in assay [5]; 66.7% in assay [6]. Also, the growth was 77.5% in assay [7], 72.4% in assay [8] and 92.1% in assay [9].

For the molecule `CC(C)(C)CC(C)(C)c1ccc(OCCOCC[N+](C)(C)Cc2ccccc2)cc1`, the growth was 95.2% in assay [1]; -50.5% (active) in assay [2]; -26% (active) in assay [3]; -89% (active) in assay [4]; -88.5% (active) in assay [5]; -13.9% (active) in assay [6]. In addition, the results for the growth in assay [7], in [8] and in assay [9] were -98.5% (active), -29.4% (active) and -67% (active), respectively.

Turning to `CN1CCN(CCCOc2cccc3nc(Nc4cc(Cl)cc(Cl)c4)ccc23)CC1`, the growth in assay [1] is -73.6% (active); in [2], -80.1% (active); in [3] it was 36.4%; in [4], 7.72% (active); in [5], -1.53% (active); in assay [6], 3.25% (active). Moreover, the growth in [7] is -57.7% (active); in assay [8], -92.9% (active); in assay [9], -51.2% (active).

On to `CCOc1cc2ncc(C#N)c(Nc3ccc(OCc4cccc(F)c4)c(Cl)c3)c2cc1NC(=O)CCCCC1CCSS1` (configuration not stated), for which the growth in assay [1] was 97%; in [2] it was 86.8%; in assay [3], 97.8%; in assay [4], 105%; in [5] it was 82.5%; in assay [6], 83.9%. For the same molecule, the growth in assay [7] was 89%; in [8] it was 79.5%; in assay [9], 101%.

Take `CSc1ccc(-c2n[nH]nc2-c2cc3ccccc3s2)cc1`: the growth in assay [1] was 28.7%; in assay [2] it was 37.8%; in [3] it was 44.5%; in assay [4] it was 55.7%; in assay [5] it was 32.6%; in assay [6] it was 56.7%. For the same molecule, the figures for the growth in assay [7], in [8] and in [9] were 47.5%, 34.9% and 59.5%, respectively.

`N#Cc1nnn(-c2ccc(S(N)(=O)=O)cc2)c1NC(=O)CCl`: the growth in assay [1] is 96%; in assay [2], 102%; in assay [3], 85.5%; in assay [4], 96.3%; in assay [5], 92.3%; in assay [6] it was 89.7%. For the same molecule, the growth was 96.6% in [7], 94.6% in [8] and 104% in [9].

For `CC[C@]1(O)C[C@@H]2CN(CCc3c([nH]c4ccccc34)[C@@](C(=O)OC)(c3cc4c(cc3OC)N(C)[C@H]3[C@@](O)(C(N)=O)[C@H](O)[C@]5(CC)[C@@H]6C[C@@H]6CN6CC[C@]43[C@@H]65)C2)C1`, the growth in assay [1] was 11.9%; in [2], 2.2% (active); in assay [3], 50.8%; in [4], 30.9%; in [5], 10.7%; in assay [6] it was 20.7%. Besides, the growth in [7] was 35.7%; in [8] it was 18.3%; in assay [9] it was 68.1%.

For `Clc1ccc2c(NCCNc3nc(N4CCCCC4)nc4ccccc34)ccnc2c1`, the growth in [1] is -30.1% (active); in assay [2] it was -28% (active); in assay [3], -23.2% (active); in assay [4], 13.2%; in assay [5], -81.7% (active); in [6], 9.71% (active). Further, the results for the growth in assay [7], in assay [8] and in assay [9] were -90.7% (active), -83.6% (active) and -79.2% (active), respectively.

As for `Cn1ccnc1C(=O)/C=C/c1ccc(CC(=O)Nc2ccccc2)cc1`, the growth in assay [1] is 6.26% (active); in [2], 5.1% (active); in assay [3], 11.3%; in assay [4] it was 10.3%; in assay [5], 7.03% (active); in assay [6], 25.7%. In addition, the growth in [7] is 26.7%; in assay [8], 8.77% (active); in assay [9] it was 55%.

With `NC1=C(Cl)C(=O)c2ccc(S(N)(=O)=O)cc2C1=O`, the growth in assay [1] is -58.2% (active); in assay [2], -50.3% (active); in assay [3] it was -100% (active); in assay [4] it was -73% (active); in [5], -90.7% (active); in assay [6], 1.22% (active). For the same molecule, the growth in assay [7] is -88% (active); in assay [8], -85.1% (active); in assay [9], -84.9% (active).

As for `CCCCn1c(-c2ccc(C(=O)O/N=C(\N)c3ccc4c(c3)OCO4)cc2)nc(-c2ccccc2)c1-c1ccccc1`, the growth in assay [1] is 19.4%; in [2], 19.7%; in assay [3], -15.4% (active); in assay [4] it was 58.8%; in assay [5], 45%; in assay [6] it was 42.5%. In addition, the growth in assay [7] is 67.9%; in assay [8], -72.5% (active); in [9] it was 76.9%.
